The text below walks through data of PubChem BioAssay (NCI).

This is part of a sample that, as a whole, favours compounds with a hit. Of some 83,000 tested, about 20% had one in any assay.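 Values shown are percent growth following 48 h exposure of cells in 96-well plates to a single concentration of compound; below 10 was considered active.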 Unmarked numbers belong to inactive results. Activity calls are given as the source filed them.

In the test the test system is HCT-116 colon. The test can be described thus: NCI-60 one-dose screen, 48 h (100 = growth as untreated, 0 = no growth, -100 = all killed). The following applies: 10 µM unless noted.
As to `ClCCN(CCCl)C(c1ccccc1)c1ccc(Cl)cc1` (stereo unspecified), the growth was 79.5%. As to `CCCCn1cc(C(=O)/C(C#N)=C/c2cc3ccccc3nc2Cl)c2cc(OC)ccc21`, the growth is 23.6%. To `CCCCNCCc1ccccn1` belongs 102%.

As for `CC(=O)C1C(=O)N(C)C(=O)N(C)C1=O`, the growth was 106%. For the molecule `CC1(C)N=C(N)N=C(N)N1c1cccc(C(=O)Nc2cccc(S(=O)(=O)F)c2)c1`, the growth is 101%. The figure for `C[C@]12CC[C@@H]3C4=C(CC[C@H]3[C@@H]1CC[C@@H]2O)CC(=O)CC4` is 102%; for `Oc1ccccc1OB(Oc1ccccc1O)N(CCCl)CCCl` it is 86.8%; for `NC(Cc1ccc2c(c1)OCO2)c1ccc2c(c1)OCO2` (stereo unspecified) it is 95.5%. The figure for `COc1ccc(-c2ccc(OC)c(OC)c2OC)cc1` is 15.3%; for `CC1(C)N=C(N)N=C(N)N1c1ccc(CCCCc2ccc(S(=O)(=O)F)cc2)c(Cl)c1` it is 12.8%; for `COc1ccc(C2=NN(c3ccccc3)C(c3sc(N(CCCl)CCCl)nc3Cl)C2)cc1` (stereo unspecified) it is 67%. In the case of `N#CC1c2ccccc2C=CN1C(=O)c1ccc(N(CCCl)CCCl)cc1` (stereo unspecified), the growth is 104%. To `CSc1ccccc1NP1(=O)OCC(C)([N+](=O)[O-])CO1` (stereo unspecified) belongs 98%.

As to `Cc1ccc(N)cc1[As]=[As]c1cc(N)ccc1C` (stereo unspecified), the growth was -79.4% (active). Consider `C/C(=N/OC(=O)N(C)C)c1cc(Cl)ccc1Cl`, for which the growth was 101%. On to `CCC(C)[C@H]1O[C@]2(C=C[C@@H]1C)C[C@@H]1C[C@@H](C/C=C(\C)[C@@H](OC3C[C@H](OC)C(O[C@H]4C[C@H](OC)[C@@H](O)[C@H](C)O4)[C@H](C)O3)[C@@H](C)/C=C/C=C3\CO[C@@H]4[C@H](O)C(C)=C[C@@H](C(=O)O1)[C@]34O)O2` (stereo partly specified), for which the growth was -81.1% (active).
